TDP-43 yeast inh – inhibitors of TDP-43 toxicity in yeast. TDP-43 expressing yeast growth rescue, BacTiter-Glo, 24 h. Potency, µM (highest dose often 46.1 µM), most hits filed as activators. actives 1.8% (n = 410,000); also: nearly all actives have a fitted effect of over 50% in size
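Luminescence from BacTiter-Glo reports growth of TDP-43-expressing yeast after 24 hr at 30 deg C with compound. Cells were raffinose-pregrown to mid-log, then seeded in galactose medium at OD600=0.02.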
Abeta yeast res – compounds reversing amyloid beta toxicity in yeast | yeast expressing A-beta42, growth rescue, OD600, 48 h; response scale: 0% DMSO, 100% iron-clioquinol control | Potency, µM (titrated, usually from 46.1 µM), usual class: activators | actives 0.063% (n = 410,000); also: nearly all actives have a fitted effect of over 55% in size
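Yeast growth medium received pinned compounds, then yeast cells expressing toxic A-beta were added; plates incubated at 30 C for 48 hr. Growth read as absorbance at 600 nm, normalized to DMSO and equimolar FeCl3 plus clioquinol controls.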
FUS suppressor – FUS proteinopathy suppression in yeast | S. cerevisiae FUS-expressing, growth rescue, OD600, 24 h | Potency, µM (highest dose often 76.6 µM), usual class: activators | actives 0.24% (n = 390,000) | AID 1347120; also: nearly all actives have a fitted effect of over 55% in size
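Toxicity suppression screen in FUS-yeast. Cells induced with 2% galactose, starting OD 0.005, treated 24hr at 30C with compounds at multiple final concentrations; growth by OD600.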
aSyn rescue – inhibitors of alpha-synuclein toxicity in yeast; Potency, µM (doses to about 46.1 µM), actives largely listed as activators; actives 0.14% (n = 370,000); Yeast expressing alpha-synuclein, growth rescue, BacTiter-Glo, 24 h; also: nearly all actives have a fitted effect of over 65% in size
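Galactose-induced alpha-syn yeast (OD600=0.02, raffinose-pregrown) + pinned cpd, 24 hr, 30 deg C; growth by BacTiter-Glo luminescence. Growth restoration scores as activation.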
Large screens that a line does not name were inactive; ! = not confirmed by another sample. A selection: hits, their analogues and other compounds. The true share with any hit is near 2.1%. Calls follow the shape of the dose curve; as a rule, active = well fitted curve in the direction sought with a large enough effect; inconclusive = small, poorly fitted or top-dose-only effect, or another doubt; inactive = no such curve, though single readings can be large; an effect the other way counts as inactive or inconclusive.

Cc1ccc2c(C)c3ccc4ccccc4c3c[n+]2c1	TDP-43 yeast inh 2.5µM, aSyn rescue inconclusive (no result: FUS suppressor)
C=C(C=O)C[C@@H]1C[C@H](O)C2OC3C[C@]4(C)OC5/C=C\CC6OC7C(CC=CCC6OC5CCCC4OC3CC2O1)OC1CC2OC3CC(=O)OC3C[C@@H](C)C[C@@]2(C)OC1C[C@@H]7C (some centres not stated)	TDP-43 yeast inh 22µM
Nc1c(C(=O)NCC2CCCO2)c2nc3ccccc3nc2n1Cc1ccco1 (configuration not stated)	none
C[C@H]1O[C@@H](O[C@H]2[C@@H](O)C[C@@H](O[C@H]3[C@@H](O)C[C@H](O[C@H]4CC[C@@]5(C)[C@H](CC[C@@H]6[C@@H]5CC[C@]5(C)[C@@H](C7=CC(=O)OC7)CC[C@]65O)C4)O[C@@H]3C)O[C@@H]2C)C[C@H](O)[C@@H]1O	none (no result: TDP-43 yeast inh, Abeta yeast res, FUS suppressor)
O=c1c2ccccc2nc(-c2ccc([N+](=O)[O-])cc2)n1-c1ccccc1	none
Nc1ccc(Cl)cc1C(=O)c1ccccc1	none
CC/C(CC(c1ccccc1)c1c(O)c2ccccc2oc1=O)=N\NC(N)=S (configuration not stated)	TDP-43 yeast inh inconclusive
O=[N+]([O-])c1cc(C(F)(F)F)c(Cl)c([N+](=O)[O-])c1Nc1ncc(C(F)(F)F)cc1Cl	none (no result: TDP-43 yeast inh, Abeta yeast res, FUS suppressor)
O=C(Oc1ccc(Cl)cc1)N1CCOCC1	TDP-43 yeast inh 20µM
COC(=O)c1ccc(NC2=C(Cl)C(=O)OC2OC(=O)c2ccccc2)cc1 (configuration not stated)	TDP-43 yeast inh 22µM
CC(=O)N1CCN(c2ccc(OC[C@H]3CO[C@](Cn4ccnc4)(c4ccc(Cl)cc4Cl)O3)cc2)CC1	TDP-43 yeast inh inconclusive, aSyn rescue 5.2µM!
CC(C)CN(CC(C)C)C(=O)C1C2c3ccccc3C(c3ccccc32)C1C(=O)O (configuration not stated)	TDP-43 yeast inh 11µM
CCC(=O)CC(c1ccccc1)c1c(O)c2ccccc2sc1=O (configuration not stated)	TDP-43 yeast inh 25µM
Oc1ccc(Cl)cc1Sc1cc(Cl)ccc1O	none
CN(Cc1cccc(-c2ccncc2)c1)C(=O)Oc1ccccc1Cl	none
CC(=O)C1=C(O)C2(C)c3c(O)c(C)c(O)c(C(C)=O)c3OC2CC1=O (configuration not stated)	none
COc1cccc(-n2cnc3scc(-c4cccs4)c3c2=O)c1	TDP-43 yeast inh 18µM
O=c1c2ccccc2[nH]c(=S)n1-c1cccc(C(F)(F)F)c1	TDP-43 yeast inh 6.3µM, aSyn rescue inconclusive
CC1(C(=O)O)CC12c1ccccc1-c1ccccc12 (configuration not stated)	TDP-43 yeast inh 3.2µM (no result: FUS suppressor)
C[C@H](CO)N1C[C@H](C)[C@H](CN(C)C(=O)Cc2ccncc2)Oc2ncc(Br)cc2C1=O	none
O=C(Nc1ccc(OC(=O)N2CCCC2)cc1)N1CCOCC1	none
CCOC(=O)[C@]12Cc3cc(OC)ccc3[C@H]1N(C)C(=O)c1cc(OC)ccc12	TDP-43 yeast inh inconclusive
O=C(c1ccc2c(c1)N(Cc1ccc(F)cc1Cl)C(=O)c1ccccc1S2)N1CCC2(CC1)OCCO2	TDP-43 yeast inh 18µM (no result: aSyn rescue)
O=S(=O)(c1ccc(Cl)cc1)N1CCC(n2cnc3cc(C(F)(F)F)ccc32)CC1	TDP-43 yeast inh 32µM, aSyn rescue inconclusive (no result: FUS suppressor)
COc1ccc(N2C(=O)/C(=C/c3ccc(C)o3)C(=O)NC2=S)cc1	TDP-43 yeast inh 7.1µM
Cc1ccc2nc(-c3ccncc3)cc(C(=O)N3CCC4(CC3)OCCO4)c2c1	none
C=CCn1c(O)c(C(CC)=NCCC2=CCCCC2)c(=O)[nH]c1=O	TDP-43 yeast inh 18µM (no result: aSyn rescue)
CCOC(=O)CCCc1cc[c]([Sb](=[O])([OH])[OH])cc1	none (no result: TDP-43 yeast inh, Abeta yeast res, FUS suppressor)
OC1(c2ccc(Cl)cc2)CCN(Cc2c[nH]c3ccccc23)CC1	TDP-43 yeast inh inconclusive
Cc1ccc(-c2cc(C(F)F)n3ncc(C(=O)N4CCc5ccccc5C4)c3n2)cc1	TDP-43 yeast inh 16µM
O=C(Nc1ccc2c(c1)OCCO2)c1cccn(Cc2cccc(F)c2)c1=O	TDP-43 yeast inh 35µM (no result: aSyn rescue)
CC(=O)N1CCN(c2ccc(OC[C@@H]3CO[C@@](Cn4ccnc4)(c4ccc(Cl)cc4Cl)O3)cc2)CC1	aSyn rescue 3.2µM (no result: TDP-43 yeast inh, Abeta yeast res, FUS suppressor)
CCOC(=O)[C@]12Cc3cc(Cl)ccc3[C@H]1N(C)C(=O)c1cc(OC)ccc12	TDP-43 yeast inh 22µM

Screening data deposited in PubChem BioAssay by National Center for Advancing Translational Sciences (NCATS).
